Source: PubChem (National Center for Advancing Translational Sciences (NCATS))
Cruzain Triton: qHTS Assay for Promiscuous and Specific Inhibitors of Cruzain (with detergent); Cruzipain (Trypanosoma cruzi), P25779; purified cruzain, Z-FR-AMC fluorescence, 0.01% Triton; Potency, µM, most hits filed as inhibitors; 0.43% of 200,000 active; AID 1478, 2009; note: nearly all actives have a fitted effect of over 40% in size
Target sequence (P25779 123-467 limits assumed): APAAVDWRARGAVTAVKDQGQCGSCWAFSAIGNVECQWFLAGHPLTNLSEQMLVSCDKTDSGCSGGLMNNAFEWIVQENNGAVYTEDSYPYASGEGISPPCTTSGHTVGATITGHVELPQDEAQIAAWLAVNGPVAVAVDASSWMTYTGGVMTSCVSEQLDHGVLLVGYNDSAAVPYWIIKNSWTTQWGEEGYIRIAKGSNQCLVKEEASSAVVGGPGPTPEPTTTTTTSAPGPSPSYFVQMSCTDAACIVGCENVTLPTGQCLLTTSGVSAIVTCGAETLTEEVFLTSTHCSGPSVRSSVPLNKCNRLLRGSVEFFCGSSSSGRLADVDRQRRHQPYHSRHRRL
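Compounds were screened in titration against cruzain (1.5 nM) with 0.01% Triton X-100 to counter colloidal aggregation. Activity was the AMC fluorescence increase over 60 s after adding 2 uM Z-FR-AMC at pH 5.5.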
Cruzain inh noDet: qHTS Assay for Promiscuous and Specific Inhibitors of Cruzain (without detergent) | Cruzipain (Trypanosoma cruzi), P25779 | AID 1476, 2009 | 2.3% of 200,000 active | Potency, µM, most hits filed as inhibitors | purified cruzain, Z-FR-AMC fluorescence, no detergent; note: nearly all actives have a fitted effect of over 40% in size
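Detergent-free condition (0.00005% Triton X-100) in acetate buffer pH 5.5 with DTT. 1.5 nM enzyme and compound were pre-mixed 15 min, then 2 uM Z-FR-AMC substrate added; reaction progress from fluorescence change between first and third reads (60 s).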
Numbers stand for hits; n = inactive; u = inconclusive. In the library only some 2.4% were active in any assay of this set; here they are far more common. Calls come from the whole dose curve; as a rule, active = well fitted curve in the direction sought with a large enough effect; inconclusive = small, poorly fitted or top-dose-only effect, or another doubt; inactive = no such curve, though single readings can be large; an effect the other way counts as inactive or inconclusive.

SMILES	Cruzain Triton	Cruzain inh noDet
O=C(Nc1ccc2[nH]c3c(c2c1)CCCC3)c1ccco1	n	n
Cc1nnc(N2CCC(C(=O)NCCC(C)C)CC2)c2nn(-c3ccc(Cl)cc3)c(C)c12	n	n
CCOc1ccc(N2C(=O)C3C(c4ccccc4)=NN(c4ccccc4)C3C2=O)cc1 (stereo not drawn)	n	20µM
Cc1cc2cc(CCNS(=O)(=O)c3ccc(Br)cc3)c(=O)[nH]c2cc1C	n	n
COc1cc(NC(C)CCCN)c2ncccc2c1 (stereo not drawn)	n	n
COc1cccc(Cn2c(=O)c(-c3cccs3)nc3cnc(OC)nc32)c1	n	n
O[C@@H](c1cc(-c2ccccc2)nc2c1ccc1ccccc12)C1CCCCN1 (stereo partly drawn)	n	n
Nc1ccc(C2=Nc3cccc4cccc(c34)N2)cc1	n	3.16µM
COc1ccc(CCNc2ccncn2)cc1OC	n	n
CN(C)CCC(=O)[C@@]1(O)CC[C@H]2[C@H]3CC=C4C[C@@H](O)CC[C@]4(C)[C@H]3CC[C@]21C	n	n
CCc1ccc(-c2nc(NC(=O)c3ccc(OCC(=O)Nc4ccc(F)cc4)c(OC)c3)sc2C)cc1	n	4µM
CCOc1ccc2nc(NC(=O)c3cccc(-c4cc5ccccc5oc4=O)c3)sc2c1	n	12.6µM
CC1CCN(C(=O)CSc2nc(-c3ccc(C(C)C)cc3)no2)CC1	n	n
COc1ccccc1Nc1nc(-c2ccccc2)c(CC(=O)O)s1	n	25.1µM
Cc1nn2c(=O)cc(COc3ccc(/C=C(\C#N)C(=O)Nc4ccc(F)cc4)cc3)nc2s1	n	n
C[N+](=O)[O-]	n	n
COc1ccc(-c2c3c(nc4sc5c(=O)[nH]c(C)nc5c24)CCC3)cc1	n	n
Cc1oc2c(cc(NS(=O)(=O)c3ccc(Br)cc3)c3ccccc32)c1C(=O)OCc1ccccc1	n	n
O=C(O)CSc1nc2ccc(NC(=O)COc3ccc(Cl)cc3)cc2s1	n	n
CCc1nn(CC(=O)NCCc2ccc(Cl)cc2)c(=O)c2cc3c(OC)cccc3n12	n	n
COC(=O)c1cc(Cl)ccc1NC(=O)Cn1c(C)cc(C)c(C#N)c1=O	n	n
O=C(CNC(=O)C1CCCCC1)OCc1cc(=O)oc2ccc3ccccc3c12	3.2µM	n
CC(=O)c1ccc(NC(=O)Nc2sc3nc4n(c(=O)c3c2C)CCC(C)CC4)cc1 (stereo not drawn)	n	u
COc1cccc(Nc2ncc3nc(C)c(=O)n(C4CC4)c3n2)c1	n	n
COc1cccc(C2=Nc3cccc4cccc(c34)N2)c1	n	15.8µM
SMILES	Cruzain Triton	Cruzain inh noDet
COc1ccc(NC(=O)Cn2c(=O)n(Cc3ccccc3Cl)c(=O)c3cc(OC)c(OC)cc32)cc1OC	n	n
COc1ccc(C2c3c(n(C)c4ccccc34)C(=O)N2CC(=O)Nc2ccccc2Cl)cc1 (stereo not drawn)	n	u
NC(=O)[C@@H]1CCCN1	n	n
COc1cccc(/C(O)=C/c2nc3ccc(C(=O)NCCc4ccc(Cl)cc4)cc3[nH]c2=O)c1	n	25.1µM
Cc1nnc(NC(=O)c2ccc(-c3cccc(C(F)(F)F)c3)o2)s1	n	13µM
O=C(N/N=C/CCc1ccccc1)c1ccc(CN2c3cccc4cccc(c34)S2(=O)=O)cc1	n	u
CC1CC(=O)O1 (stereo not drawn)	n	n
Cc1cc(C)c(NC(=O)Cn2nnc(-c3ccccc3)n2)c(C)c1	n	n
Cc1ccc(C)c(Cn2c3ccccc3c3cnn(CC(=O)NC(C)CCc4ccccc4)c(=O)c32)c1 (stereo not drawn)	n	n
COC(=O)c1ccccc1NC(=O)CN1C(=O)C2CCCN2c2ncc(Cl)cc21 (stereo not drawn)	n	10µM
Cc1ccc(/C=N/N2CCN(Cc3cccc4ccccc34)CC2)s1	n	10µM
O=C(NNC(=S)NC(=O)c1cccs1)c1ccc(NC(=O)c2ccccc2)cc1	n	20µM
COc1ccc(-c2nc(C)c(CCNS(=O)(=O)c3cc(C)c(C)cc3C)s2)cc1	n	n
CC(=O)N[C@@H](Cc1c[nH]c2ccccc12)C(=O)OCc1cc(C(F)(F)F)cc(C(F)(F)F)c1	n	u
COc1ccc(OC)c(CNC(=O)C(C)n2c(C)c3cnn(-c4ccccc4)c(=O)c3c2C)c1 (stereo not drawn)	n	u
CCn1c(=O)c2sccc2n2c(CCC(=O)Nc3ccc(OC)cc3OC)nnc12	n	n
Cc1cccc(CNC(=O)c2cnc3c(-c4cccc(C)c4)c(C)nn3c2C)c1	n	n
CCc1ccc(NC(=O)C(=O)NCC(c2cccnc2)N2CCN(c3ccc(F)cc3)CC2)cc1 (stereo not drawn)	n	u
c1ccc(-c2ccc(C3=Nn4c(nnc4-c4cc(-c5ccccc5)n[nH]4)SC3)cc2)cc1	n	3.2µM
CC(C)c1ccc(O)c(O)c(=O)c1 (tested in a mixture with another compound)	n	n
Cc1cc(-n2nc(C)cc2C)n2nc(C)c(-c3ccc(Cl)cc3)c2n1	n	n
O=C(Nc1cccc(C(F)(F)F)c1)Nc1ccc(N2CCCC2)c(S(=O)(=O)Nc2ccccc2Cl)c1	n	6.3µM
COc1ccc2[nH]c(=O)c(CN(C3CCCCC3)C(c3nnnn3Cc3ccco3)C(C)C)cc2c1 (stereo not drawn)	n	u
COc1ccc(CCNc2nc(-c3sc(C)nc3C)cs2)cc1OC	n	u
CCOC(=O)/C(=C\Nc1ccccc1C(F)(F)F)Sc1ncc(C(F)(F)F)cc1Cl	n	u
SMILES	Cruzain Triton	Cruzain inh noDet
CC(C)(C)OC(=O)N1CCC(c2c(C(=O)NCc3ccc4c(c3)OCO4)cnn2-c2ccccc2Cl)CC1	n	n
O=C(Nc1cccc(S(=O)(=O)Nc2ccccc2Cl)c1)c1ccc(N2CCCC2)c([N+](=O)[O-])c1	n	10µM
CCN(C(=O)CSc1nc2ccccc2n1CC(=O)Nc1cccc(C#N)c1)c1ccccc1	n	n
Cc1ccc(-n2nc(CO)c(C(=O)NCCc3ccccc3)n2)cc1C	n	n
CCOC(=O)c1cc(-c2ccccc2)sc1NC(=O)C(C)N1C(=O)c2ccccc2C1=O (stereo not drawn)	n	25.1µM
COc1c(C)cc(Br)cc1C(=O)Nc1ccc(C)cc1[N+](=O)[O-]	n	25µM
COc1ccc2c(c1)c(=O)c(S(=O)(=O)c1ccc(C)cc1)cn2Cc1ccccc1C	n	n
CCOc1ccc(NC(=O)/C(C#N)=C\c2ccc(-c3ccc(Cl)cc3)o2)cc1	n	n
CCc1ccccc1NC(=O)CN1C(=O)C2CCCN2c2ncc(Cl)cc21 (stereo not drawn)	n	n
